Reference: ChEMBL document CHEMBL3433997, “St. Jude Leishmania screening dataset” (2016)

Experiments:
Assay type in all cases: functional
[1] = target: Solute carrier family 2, facilitated glucose transporter member 1 (Homo sapiens) (UniProt P11166); test: ST_JUDE_LEISH: Cytotoxicity at 2uM final concentration against transgenic Leishmania Mexicana promastigotes LmGLUT1 that are glucose transport deficient and complemented with the human glucose transporter GLUT1. Activity is measured by DNA content using SYBR green in vitro
[2] = target: Hexose transporter 1 (Plasmodium falciparum) (UniProt O97467); test: ST_JUDE_LEISH: Cytotoxicity at 2uM final concentration against transgenic Leishmania Mexicana promastigotes LmPfHT that are glucose transport deficient and complemented with the Plasmodium falciparum hexose transporter. Activity is measured by DNA content using SYBR green in vitro
[3] = target: Glucose transporter (Leishmania mexicana) (UniProt O61059); test: ST_JUDE_LEISH: Cytotoxicity at 2uM final concentration against transgenic Leishmania Mexicana promastigotes LmGT2 that are glucose transport deficient and complemented with the L. Mexicana glucose transporter 2. Activity is measured by DNA content using SYBR green in vitro

Solute carrier family 2, facilitated glucose transporter member 1 (Homo sapiens), sequence (P11166 whole entry): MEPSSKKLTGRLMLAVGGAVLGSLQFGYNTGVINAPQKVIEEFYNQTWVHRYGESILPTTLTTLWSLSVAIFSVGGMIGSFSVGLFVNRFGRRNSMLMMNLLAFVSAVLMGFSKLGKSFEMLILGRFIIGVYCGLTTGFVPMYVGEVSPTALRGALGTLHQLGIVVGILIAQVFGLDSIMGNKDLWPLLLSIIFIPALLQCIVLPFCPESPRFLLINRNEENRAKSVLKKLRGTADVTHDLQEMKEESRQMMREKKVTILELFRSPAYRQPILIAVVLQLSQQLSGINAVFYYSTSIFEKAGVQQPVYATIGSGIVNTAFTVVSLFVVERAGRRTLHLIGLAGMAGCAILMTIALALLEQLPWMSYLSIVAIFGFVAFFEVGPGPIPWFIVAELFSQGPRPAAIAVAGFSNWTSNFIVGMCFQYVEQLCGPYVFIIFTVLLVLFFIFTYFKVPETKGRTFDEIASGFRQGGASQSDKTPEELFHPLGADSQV

Row | SMILES | inhibition [1] [%] | inhibition [2] [%] | inhibition [3] [%]
1 | O=C(NCc1ccc(C(=O)N2CCC(N3CCCCC3)CC2)cc1)c1cc(-c2cccc(C(F)(F)F)c2)ccc1O | 7.73 | 6.4 | 7.14
2 | O=C(/C=C/c1ccc(Cl)c(Cl)c1)NCCCCCCN1CCN(C(=O)Nc2cccc(Cl)c2)CC1 | 0.57 | 1.97 | 3.02
3 | CC(C)c1ccc(Nc2nc(NCCc3c[nH]cn3)nc(NCc3ccccc3)n2)cc1 | 1.58 | 1.6 | 0.61
4 | Nc1c(Cl)cc(C(O)CNCCCCCCOCCc2ccc(O)cc2)cc1Cl (centres undefined) | -0.61 | -1.55 | -2.56
5 | Cc1cccc2nc(-c3ccc(-c4cccc(CN5CCCCC5)c4)s3)[nH]c12 | 5.63 | 5.12 | 1.81
6 | Cc1c(-c2ccc3c(c2)C(NCCCN2CCCCC2)CC3)cnc(N)c1C (centres undefined) | 0.7 | 0.89 | 2.57
7 | O=C(NCCNc1ccnc(Nc2ccc(F)cc2)n1)Nc1ccccc1F | 2.71 | 1.86 | -2.84
8 | N#Cc1ccc2c(c1)CCN(CCC1CCC(NC(=O)c3ccc(-c4ccccc4)s3)CC1)CC2 (centres undefined) | 4.75 | 3.75 | 2.43
9 | CC(Cc1ccc(NC(=O)c2ccc(NCCc3ccccc3)cc2)cc1)NCCc1cccc(Cl)c1 (centres undefined) | -0.04 | -0.81 | -1.31
10 | NC(=O)c1cccc(C(=O)Nc2cccc(-c3ccc(-c4nc5ccccc5[nH]4)s3)c2)c1 | 1.49 | 1.48 | 0.12
11 | CN(C(=O)Cc1ccc(Cl)c(Cl)c1)C1CCN(CCCCCNC(=O)/C=C/c2ccc(Cl)c(Cl)c2)CC1 | 4.46 | 3.72 | 3.27
12 | OCCN1CCN(C(=S)NC2CCCCC2)CC1 | -1.08 | -1.56 | -1.81
13 | CCn1c(Sc2ccc(C#N)c([N+](=O)[O-])c2)nnc1-c1cc(OC)cc(OC)c1 | 1.62 | 0.59 | -0.03
14 | COc1cc2cc(C(=O)Nc3ccccc3)c(N)nc2cc1OC | 0.36 | 1.61 | 0.18
15 | COc1cc(-c2nc(-c3ccc(C(=O)c4ccc(F)cc4)cc3)c(-c3ccccc3)[nH]2)cc(OC)c1O | 3.28 | -0.56 | 0.05
16 | O=C1NC(c2ccccc2)C2(CCN(CC(O)COc3cccc4ncccc34)CC2)O1 (centres undefined) | 2.46 | 3.19 | 1.26
17 | CCOc1ccccc1CNc1nccc(NCCc2cn(C)c3ccccc23)n1 | 7.77 | 3.5 | 2.49

Row | SMILES | inhibition [1] [%] | inhibition [2] [%] | inhibition [3] [%]
18 | CCC(C)c1ccc(NC(=O)c2ccc(S(=O)(=O)Nc3ccc(OC)c(N4CCN(CC5CC5)CC4)c3)cc2)cc1 (centres undefined) | 1.59 | -0.83 | -1.88
19 | Cc1cc(C(F)(F)F)n2nc(C(=O)N(Cc3cncn3Cc3cccc(F)c3)CC3CC3)cc2n1 | -0.1 | -0.07 | 2.14
20 | CCOc1cc(OCC)c2ccccc2c1CNCCCCCCNCc1c(OCC)cc(OCC)c2ccccc12 | 83.2 | 50.7 | 56.7
21 | COc1cc(C(=O)N2CCOC(CCN3CCC(c4ccc(Cl)cc4)CC3)(c3ccc(Cl)c(Cl)c3)C2)cc(OC)c1OC (centres undefined) | 12.4 | 11.2 | 13.7
22 | CCOc1ccc(C(=O)N2CCOC(CCN3CCC(c4ccccc4)CC3)(c3ccc(Cl)c(Cl)c3)C2)cc1 (centres undefined) | 3.91 | 3.91 | 4.6
23 | O=C(Nc1ccc(Cl)cc1C(=O)Nc1cccc(F)c1)c1ccc([N+](=O)[O-])cc1 | 0.5 | 0.92 | 1.58
24 | O=C(Nc1ccc(Cl)cc1)Nc1ccc2nonc2c1 | 0.79 | 1.43 | 0.9
25 | Cc1cc2nc(-c3ccc(OCC(=O)NCc4ccc(C(C)(C)C)cc4)cc3)[nH]c2cc1C | 6.86 | 7.11 | 6.35
26 | O=C(Nc1cccc(-c2nc3ccccc3[nH]2)c1)c1cccc(NC(=O)c2ccco2)c1 | 2.33 | 2.09 | 0.63
27 | Oc1ccc2ccccc2c1CNCC1CCCCC1 | 0.28 | 3.31 | 2.73
28 | COc1ccc(C(=O)N2CCC3(CC2)C(=O)N(CC(=O)NC2CCCCC2)CN3c2ccccc2)c(OC)c1 | 3.74 | 3.6 | 4.38
29 | Nc1ccc(-c2ccc3ccnc(N)c3c2)cc1 | 0.24 | -0.79 | 1.39
30 | O=C(Nc1ccc(OC2CCN(Cc3ccccc3)C2)c(Cl)c1)c1ccsc1 (centres undefined) | 1.05 | 2.26 | 2.75
31 | CC(C)CNCc1cccc(-c2cccc(CNCCCN3CCN(C)CC3)c2)c1 | 2.03 | 0.17 | 4.44
32 | CN(C)c1ccc(C=Cc2nc(=O)c3ccccc3o2)cc1 | 1.38 | 3.22 | 0.74
33 | O=C(c1cccs1)N1CCN(c2ccc([N+](=O)[O-])c(NC3CC3)c2)CC1 | 1.35 | 0.57 | 1.6
